Sampled rows, rich in hits. Any-hit rate of the full collection: about 4.8%.
ssDAF12 agonist: activates DAF-12 receptor from parasite S. stercoralis | HEK293 ssDAF-12/GRIP1 lit1-tk-luc reporter, luminescence; % of 3 µM dafachronic acid response | activation, % at 6.8 µM | actives 1% (n = 370,000);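 active = activation above the mean over all tested compounds plus 3 SD, cut at about 0.9% in these data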;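 also: 0% = DMSO-only wells and 100% = 3 µM delta7-dafachronic acid wells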
hcDAF12 agonist: H. contortus DAF-12 activation, primary screen. HEK293 hcDAF-12 lit1-tk-luc reporter, luminescence; 0% DMSO, 100% Δ7-dafachronic acid. activation, % at 6.8 µM. actives 1.4% (n = 370,000). AID 652067;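 active = activation above the mean of all tested compounds plus 3 SD, cut at about 5.5% in these data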;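 also: 100% = response to 3 µM Δ7-dafachronic acid high control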
DAX1 inh-1: inhibits human nuclear receptor DAX1. HEK293 Gal4-DAX1 luciferase reporter, luminescence. inhibition, % at 6.75 µM. actives 0.99% (n = 340,000);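 active = inhibition above the mean over all tested compounds plus 3 SD, cut at about 4.2% in these data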;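 also: 0% = DAX1-transfected cells with DMSO and 100% = empty-vector control cells with DMSO; inhibition shows as a rise in luminescence from relieved DAX1 repression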
Target sequence (P51843 207-470 limits assumed): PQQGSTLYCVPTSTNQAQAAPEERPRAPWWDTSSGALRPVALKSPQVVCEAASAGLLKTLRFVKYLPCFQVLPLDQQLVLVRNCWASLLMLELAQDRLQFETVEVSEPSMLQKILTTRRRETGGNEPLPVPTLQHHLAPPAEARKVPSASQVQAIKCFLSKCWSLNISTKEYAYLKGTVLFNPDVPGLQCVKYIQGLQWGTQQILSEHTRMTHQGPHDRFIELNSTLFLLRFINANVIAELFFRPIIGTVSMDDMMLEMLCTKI
SMARCA2 activ: activators of SMARCA2 function | AID 652017 | MG213 cells, MMTV-luciferase reporter, dexamethasone, overnight | actives 1% (n = 370,000) | activation, % at 9.1 µM; in the data active = activation above about 7.8%;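 also: 0% = vehicle wells and 100% = reference activator wells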
DAX1 inh-2: inhibitors of DAX1 repression of SF-1 activated StAR promoter; HEK293T StAR-luciferase reporter, SF-1/DAX-1 repression relief; inhibition, % at 6.8 µM; actives 1.1% (n = 370,000); AID 652010;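 active = inhibition above the mean over all tested compounds plus 3 SD, cut at about 3.6% in these data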;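 also: 0% = DAX-1 cells with DMSO and 100% = cells lacking DAX-1 with DMSO; higher inhibition means more luminescence from relief of DAX-1 repression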
hgDAF12 agonist: agonists of H. glycines DAF-12 nuclear receptor | HEK293 GAL4-hgDAF12 UAS-luciferase reporter, agonist luminescence; normalized to butyrate control | activation, % at 6.8 µM | actives 1.8% (n = 370,000) | AID 687014;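 active = activation above a cutoff set at the mean of all screened compounds plus 3 SD, cut at about 10% in these data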;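 also: 0% = DMSO wells and 100% = sodium butyrate wells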
Numbers without * were called inactive; nt = no result shown.

SMILES | ssDAF12 agonist | hcDAF12 agonist | DAX1 inh-1 | SMARCA2 activ | DAX1 inh-2 | hgDAF12 agonist
CCc1noc(C)c1C(=O)N(CC)CC(=O)Nc1ccccc1C(F)(F)F | -1 | 0 | 1 | -2 | 1 | 1
COC(=O)c1ccncc1C(=O)Nc1ccc(Oc2ncc(C(F)(F)F)cc2Cl)cc1 | -1 | -1 | 0 | -3 | 0 | 1
CC(CN1CCOCC1)OC(=O)/C=C/c1ccccc1 (centres undefined) | -1 | 0 | 0 | -2 | 0 | 4
O=C(CNS(=O)(=O)c1cccc(Cl)c1)Nc1ccc(-c2nc3ccccc3s2)cc1 | 0 | 3 | 2 | -1 | 2 | 11*
COc1ccc(OC)c(/C=C/C(=O)NC2=NCCS2)c1 | -1 | 2 | 0 | 0 | 1 | 2
CCCCCNC(=O)C(c1ccc(-c2ccccc2)cc1)n1c(=O)c(-c2cc3ccccc3[nH]2)nc2ccccc21 (centres undefined) | 1.2* | 6.0* | nt | -2 | 2 | 6
CN(C(=O)CSc1nc2ccccc2c(=O)n1-c1ccccc1F)C1CCS(=O)(=O)C1 (centres undefined) | 0.9* | 1 | -1 | -5 | -1 | -3
Oc1cccc(Nc2c3ccccc3nc3ccccc23)c1 | -1 | -2 | -1 | 6 | -1 | 1
Cc1cc(C)c(NC(=O)C2CCCN2CCO)c(C)c1 (centres undefined) | -1 | 1 | 1 | -1 | 1 | 0
CSCCC(NC(=O)c1ccccc1)C(=O)NC1CC1 (centres undefined) | -1 | -1 | 2 | -3 | 0 | -1
CC(=O)Nc1cccc(-c2cc3c(c4c2ccn4C)C2CCC3O2)c1 (centres undefined) | -2 | 2 | nt | -2 | -1 | -1
COc1ccc(Nc2nc(-c3ccc(OC)cc3)cs2)cc1 | -1 | 1 | 2 | 0 | 1 | 12*
O=C(CN1C(=O)NC2(CCCC2)C1=O)Nc1nc2ccccc2s1 | 1 | 5.8* | 4 | 2 | 1 | 5
COC(=O)/C=C1\OC(C)c2ccccc21 (centres undefined) | 1.2* | 3 | nt | 4 | 1 | -3
Cc1cccc(C)c1OCc1cc(C(=O)N2CCC[C@H]2C(N)=O)no1 | 0 | -1 | 0 | 1 | 0 | -2
O=C(NC1CCCC1)C1C(c2ccc(C(F)(F)F)cc2)=Nc2ccccc2N1C(=O)c1ccco1 (centres undefined) | 0 | 5.6* | nt | 3 | 1 | 6
COc1ccc(CNc2cccnc2Cl)cc1 | 0 | 1 | nt | 1 | 0 | 11*
CCOC(=O)c1ccc(N2N=C(C)/C(=C/C=C/c3ccco3)C2=O)cc1 | -1 | 1 | 0 | 1 | 0 | 1
c1ccc(-c2csc(-c3cccnc3)n2)cc1 | -1 | 3 | 1 | 3 | 0 | 11*
COc1cc(Cl)cc(C(c2c(C(=O)O)[nH]c3ccccc23)c2c(C(=O)O)[nH]c3ccccc23)c1O | -1 | 5.7* | 1 | -2 | 1 | 2
O=C(c1ccc(CS(=O)(=O)c2ccc(Br)cc2)o1)N1CCCC1 | -2 | -1 | 1 | 1 | 2 | 0
CCc1ccc(N2C(=O)CC(Cn3nc(C)cc3C)C2=O)cc1 (centres undefined) | -1 | 0 | 5.1* | 3 | 0 | 0
CSc1nnc(N2C(=O)C(O)=C(C(=O)c3ccco3)C2c2ccc(F)cc2)s1 (centres undefined) | -1 | 4 | 1 | 0 | 4.2* | 8
COc1cc2nc(Nc3ccc(F)cc3)nc(N)c2cc1OC | -1 | -2 | 0 | 0 | 0 | -1
O=C(CN1C(=O)NC2(CCCC2)C1=O)Nc1ccc(OC(F)(F)F)cc1 | -1 | -2 | 9.7* | -2 | 0 | -1
SMILES | ssDAF12 agonist | hcDAF12 agonist | DAX1 inh-1 | SMARCA2 activ | DAX1 inh-2 | hgDAF12 agonist
CC(C)OCCCNc1ncnc2c1cnn2-c1ccccc1 | 0 | 5 | -1 | 6 | 3 | 12*
CCOC(=O)c1oc2ccc(CNCCO)c(Cl)c2c1C | 0 | 6.1* | 2 | 5 | 3 | 8
CCOC(=O)Cc1c(C)nc(SC)[nH]c1=O | -1 | 0 | 0 | 1 | 0 | 11*
O=C(CCNS(=O)(=O)c1cccc2nsnc12)NCc1ccccc1 | -1 | -1 | 0 | -4 | 0 | -1
Oc1ccc(-c2nnc(SCC3CCCCC3)o2)cc1 | 0 | 1 | 1 | 3 | 3 | 11*
O=C(NCc1cccs1)c1ccc(S(=O)(=O)N2CCCCC2)cc1 | -1 | -1 | 0 | 0 | 0 | -1
O=C(CC1SC(=Nc2ccccc2)N(CCO)C1=O)Nc1ccccc1 (centres undefined) | -1 | -1 | 1 | -1 | 0 | 2
O=C(N/N=C/c1cccc(O)c1)c1csc2ccccc12 | -1 | -1 | 2 | 5 | 0 | 2
COc1cc(OC)c(NC(=O)c2cccc(F)c2)cc1Cl | 1.2* | 5 | -1 | -2 | 0 | -2
CCc1ccc(C(=O)CSc2nc3ccccc3c(=O)[nH]2)cc1 | -1 | 1 | -3 | 2 | 0 | 5
CCc1cc(=O)n2[nH]c(C)c(-c3ccccc3OC)c2n1 | -1 | -1 | 1 | 1 | 2 | 2
COc1cc(C2C(C#N)=C(N)Oc3cc(O)ccc32)cc(OC)c1OC (centres undefined) | -1 | 0 | 0 | -4 | 0 | -1
Cc1sc(NC(=O)c2ccco2)c(C(Nc2ccccn2)c2ccccc2)c1C (centres undefined) | -1 | 2 | 0 | 5 | 0 | 11*
CCOC(=O)C(=O)c1csc(NC(=O)CCSc2ccc(C)cc2)n1 | -2 | -2 | 4.4* | -4 | 0 | -4
COc1c(Cl)cc(Cl)cc1C(=O)Nc1ccc(CN2CCOCC2)cc1 | -1 | -2 | 0 | -2 | 0 | 0
Cc1cccnc1NC(=O)Nc1cccc(F)c1 | 0 | 4 | 2 | 3 | 2 | 11*
NC1=NC(=O)/C(=C\c2cccnc2)S1 | -1 | -1 | -1 | -4 | 0 | 12*
Cc1occc1C(=O)N/N=C/c1ccc(Br)s1 | 0 | 1 | 2 | 7 | 2 | 8
Cc1nc(C)c(-c2csc(Nc3cccnc3)n2)s1 | -1 | 1 | 2 | -1 | -1 | 6
COc1cccc(NC(=O)c2ccc(OC(F)(F)F)cc2)c1 | 0 | 3 | 2 | 5 | 1 | 11*
CC1C(=O)N(Cc2cn(CCC3OCCCO3)nn2)CCS(=O)(=O)N1Cc1ccc(-c2cccc(N(C)C)c2)cc1 (centres undefined) | 0 | -1 | 0 | -1 | 0 | 0
CC(C)c1ccc(NC(=O)N2CCc3ccccc3C2)cc1 | -1 | 5.8* | -1 | 4 | 2 | 8
COc1ccccc1-n1cnnc1SCC(=O)Nc1cccnc1Cl | -1 | 1 | 0 | -5 | 0 | 2
O=C1CNC(=O)c2c(nc3n2CCC3)N1 | -1 | 3 | -1 | 7.8* | 0 | 4
